Source: PubChem BioAssay (EPA / NIEHS)
Records with an inconclusive call do not appear. Calls of active or inactive are those of the source. Rule for the calls: active = hit-call score of the fitted dose curve at least 0.9, where 1 is the maximum; inconclusive = response in the unintended direction; inactive = score below 0.9.

target: Androgen receptor (Homo sapiens) (UniProt P10275); experiment: ATG_AR_TRANS: Attagene TRANS-FACTORIAL HepG2 Assay for human Androgen Receptor (AR) (AID 2282973); conditions: HepG2 Attagene TRANS-FACTORIAL AR reporter transcription
Outline: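 HepG2 cells transiently transfected with multiplexed GAL4-UAS reporter units and chimeric NR-Gal4 fusion; 24 h compound exposure. Reporter mRNA measured by RT-PCR, 6-FAM labelling, HpaI digestion and capillary electrophoresis; gain-of-signal fitted relative to DMSO baseline.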

Androgen receptor (Homo sapiens), sequence (P10275 whole entry, looked up, the tested form may be a part): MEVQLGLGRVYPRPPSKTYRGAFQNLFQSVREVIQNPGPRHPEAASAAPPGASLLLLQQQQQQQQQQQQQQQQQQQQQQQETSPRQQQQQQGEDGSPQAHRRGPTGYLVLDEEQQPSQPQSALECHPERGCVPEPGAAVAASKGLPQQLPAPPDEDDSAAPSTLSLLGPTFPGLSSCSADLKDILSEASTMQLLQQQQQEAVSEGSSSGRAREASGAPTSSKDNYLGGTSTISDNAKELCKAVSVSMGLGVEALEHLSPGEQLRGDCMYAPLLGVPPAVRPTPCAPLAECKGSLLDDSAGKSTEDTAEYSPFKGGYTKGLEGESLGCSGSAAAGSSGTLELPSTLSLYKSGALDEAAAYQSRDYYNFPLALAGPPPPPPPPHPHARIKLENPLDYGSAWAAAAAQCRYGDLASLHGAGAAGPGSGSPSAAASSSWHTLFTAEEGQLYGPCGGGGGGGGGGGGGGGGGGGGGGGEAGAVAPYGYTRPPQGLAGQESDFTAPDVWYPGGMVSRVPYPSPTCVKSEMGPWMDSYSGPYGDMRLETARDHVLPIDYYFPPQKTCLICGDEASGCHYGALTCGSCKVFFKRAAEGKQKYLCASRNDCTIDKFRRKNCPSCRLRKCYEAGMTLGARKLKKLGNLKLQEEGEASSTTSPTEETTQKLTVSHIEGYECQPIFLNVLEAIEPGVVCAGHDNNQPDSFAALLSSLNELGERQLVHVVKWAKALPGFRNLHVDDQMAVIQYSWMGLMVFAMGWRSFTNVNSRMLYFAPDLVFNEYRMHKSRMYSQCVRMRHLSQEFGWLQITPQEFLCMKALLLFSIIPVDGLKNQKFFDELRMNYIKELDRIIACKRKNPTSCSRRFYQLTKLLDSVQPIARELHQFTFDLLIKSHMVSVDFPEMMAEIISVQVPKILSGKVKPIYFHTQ

outcome, inactive:
COC(OC(C)=O)c1ccccc1 (stereo not given)
c1ccc(-c2ccccn2)nc1
CC(=O)O[C@@H]1C[C@@H]2CC[C@@]1(C)C2(C)C
Cc1c(C(=O)c2c[nH]n(C)c2=O)ccc(S(C)(=O)=O)c1C1=NOCC1
c1ccc(Sc2ccccc2)cc1
COc1ccc(C(C)=O)cc1
CCCCCCCCCc1ccc(OCCO)cc1
C[Si]1(C)O[Si](C)(C)O[Si](C)(C)O1
c1ccc(-c2ccccc2-c2ccccc2)cc1
CCc1cccc(C)c1N(C(=O)C(=O)O)C(C)COC (stereo not given)
CCC1(C)C(=O)N(Cl)C(=O)N1Cl (stereo not given)
NCC(F)(F)C(F)(F)C(F)(F)C(F)(F)C(F)(F)C(F)(F)F
O=c1cc(-c2ccccc2)oc2ccccc12
CC=C(C)C=CC=C(C)C
CCCCCCCOC(=O)c1ccccc1C(=O)OCCCCCCC
O=c1cccc[nH]1
Oc1cc2ccccc2cc1O
COc1nccnc1CC(C)C
C#CC(C)N(C)C(=O)Nc1ccc(Cl)cc1 (stereo not given)
FC(F)(F)C(F)(F)C(F)(F)Br
Nc1nc2ccc([N+](=O)[O-])cc2s1
O=C(O)C(F)(OC(F)(F)C(F)(OC(F)(F)C(F)(OC(F)(F)C(F)(F)C(F)(F)F)C(F)(F)F)C(F)(F)F)C(F)(F)F (stereo not given)
O=C1OC(=O)c2cc(Oc3ccc4c(c3)C(=O)OC4=O)ccc21
Cc1cc(C(=C2C=CC(=Nc3ccc(S(=O)(=O)O)cc3)C=C2)c2ccc(Nc3ccc(S(=O)(=O)O)cc3)cc2)cc(S(=O)(=O)O)c1N
CCCc1ccc(OC)cc1
CCCCNc1ccc(NCCCC)c2c1C(=O)c1ccccc1C2=O
CC=C(C)C(C)=O
O=S(=O)(O)c1cc(S(=O)(=O)O)c2ccc3c(S(=O)(=O)O)cc(S(=O)(=O)O)c4ccc1c2c43
O=C[C@H](O)[C@H](O)[C@H](O)CO
FC(F)(F)N1C(F)(F)C(F)(F)OC(F)(F)C1(F)F
C=C(C)C(=O)OCCOc1ccccc1
Cn1cccc1
O=C(O)C(F)(F)C(F)(F)C(F)F
CO[Si](CCCNCCN)(OC)OC
CCOC(=O)[C@H](O)[C@@H](O)C(=O)OCC
CC1=CCC2C(=O)OC(=O)C2C1 (stereo not given)
COc1cc2c(c(OC)c1OC)-c1ccc(OC)c(=O)cc1[C@@H](NC(C)=O)CC2
C[Si](O[Si](C)(C)C)O[Si](C)(C)C
O=C1CC2CC1C1CCCC21 (stereo not given)
CC1(C)[C@H](C=C(Cl)Cl)[C@H]1C(=O)OCc1cccc(Oc2ccccc2)c1
